Screens from PubChem.
Shown are actives, neighbours in structure and some others; about 2.8% of the full set was active somewhere.
Wee1 degr inh: Wee1 degradation inhibitors, primary screen, cell-based, HeLa, Wee1K328M-luciferase, luminescence | AID 1321, 2008 | reporter increase, % at 5 µM | HeLa Luc-Wee1K328M stability; 100% = proteasome inhibitor MG132 effect | Wee1-like protein kinase (Homo sapiens), P30291 | 220,000 tested, 1.2% active;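 active means activation above the mean of all tested compounds plus 3 SD, set per screening run, cut at about 8.8% in these data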;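 further: cells exposed to compound for 20 h before luminescence read; 0% = DMSO alone and 100% = MG132 at 30 µM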
Target sequence (P30291 whole entry K328M): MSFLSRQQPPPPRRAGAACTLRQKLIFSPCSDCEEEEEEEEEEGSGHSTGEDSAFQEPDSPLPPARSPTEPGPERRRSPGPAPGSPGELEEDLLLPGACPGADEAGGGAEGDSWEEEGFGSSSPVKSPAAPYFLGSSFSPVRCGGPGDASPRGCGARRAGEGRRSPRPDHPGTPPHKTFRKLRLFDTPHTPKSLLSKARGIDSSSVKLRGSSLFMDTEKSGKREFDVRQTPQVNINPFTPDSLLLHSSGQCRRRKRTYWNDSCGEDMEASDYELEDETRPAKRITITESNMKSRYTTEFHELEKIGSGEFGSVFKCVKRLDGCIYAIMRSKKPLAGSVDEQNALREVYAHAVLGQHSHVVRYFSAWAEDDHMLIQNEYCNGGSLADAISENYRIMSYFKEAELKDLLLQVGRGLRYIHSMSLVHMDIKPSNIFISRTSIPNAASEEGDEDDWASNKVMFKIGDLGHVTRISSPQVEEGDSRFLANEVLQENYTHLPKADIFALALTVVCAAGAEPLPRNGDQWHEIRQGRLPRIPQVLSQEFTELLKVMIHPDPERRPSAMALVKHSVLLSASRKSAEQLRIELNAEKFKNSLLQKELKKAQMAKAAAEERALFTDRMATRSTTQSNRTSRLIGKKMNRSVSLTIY
Furin inh: human furin inhibitors, primary screen, biochemical, fluorescence intensity; purified furin, fluorogenic substrate cleavage; inhibition, % at 20 µM or 30 µM; 220,000 tested, 0.061% active; AID 463115, 2010; in the data active means inhibition above about 25%
p47phox inh: p47phox/p22phox peptide binding inhibitors, primary screen, biochemical, uHTS, NADPH oxidase regulatory subunit | Neutrophil cytosol factor 1 (Homo sapiens), P14598 | fluorescence polarization, 2 h | inhibition, % at 24.7 µM | 220,000 tested, 0.53% active;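 active means inhibition above about 30%, limit read from the data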;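 further: 0% = p47phox with labelled peptide and 100% = labelled peptide alone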
EP2 antag: human EP2 receptor antagonists, primary screen, TR-FRET cAMP, C6 glioma cells; Prostaglandin E2 receptor EP2 subtype (Homo sapiens), P43116; C6 glioma cells expressing human EP2; cells stimulated with saturating PGE2; inhibition, % at 25 µM; 260,000 tested, 0.52% active; AID 1422, 2008;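 active means percent inhibition above 40 after rounding to a whole number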;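 further: rat C6 glioma host cells with rolipram phosphodiesterase inhibitor present; the protocol text gives 20 µM as final concentration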
EP2 mod: EP2 receptor modulators, cAMP readout, primary screen, cell-based, HTRF cAMP, PGE2 stimulation | EP2-expressing cells, cAMP HTRF FRET, PGE2 co-stimulation | Prostaglandin E2 receptor EP2 subtype (Homo sapiens), P43116 | 260,000 tested, 0.83% active | induction, % at 25 µM;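 active means compounds whose cAMP rise, as percent of the full-agonist control response, exceeds 60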;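 further: rat C6 glioma line stably carrying human EP2 under a CMV promoter; the protocol text gives 20 µM as final concentration; 100% = response of wells given 1 µM PGE2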
HSV augment: enhancers of HSV replication in host cells, fold increase, host cell viability; 220,000 tested, 0.005% active; maximum fold increase; HSV replication augmentation in cells; in the data active means maximum fold increase above about 1.5; tested in PC3 cells
* marks the source's active call; other numbers are inactive results; i = inactive; / = no result given.

SMILES | Wee1 degr inh | Furin inh | p47phox inh | EP2 antag | EP2 mod | HSV augment
Cc1ccc(O)c(C2=Nc3ccccc3N=C(c3ccco3)C2)c1 | 3 | -17 | -13 | 17 | 63* | i
CCC(=O)OC1CC(C)N(C(=O)c2ccccc2)c2ccc(C)cc21 (centres undefined) | -2 | -1 | 4 | 11 | 28 | i
CCOc1cc(S(=O)(=O)n2c(C)nc3ccccc32)ccc1Cl | / | / | / | 10 | 80* | /
CCC(=O)Nc1cccc(NC(=O)CSc2nc(C3CCCCC3)nc3ccccc23)c1 | / | / | / | 13 | -2 | /
CCC(c1nnnn1C1CCCC1)N(Cc1cc2cccc(C)c2[nH]c1=O)C1CCCCC1 (centres undefined) | / | / | / | 13 | 14 | /
CCOC(=O)c1sc2ncn(Cc3ccc(C(=O)OC)cc3)c(=O)c2c1C | / | / | / | 5 | 4 | /
COc1ccc(C2C(C(C)=O)=C(O)C(=O)N2c2nc3ccccc3s2)cc1OC (centres undefined) | 0 | -4 | -9 | 20 | 2 | i
COc1ccc(/C=N/NC(=O)c2[nH]c3ccc(Br)cc3c2-c2ccccc2)c(C(=O)O)c1OC | 0 | -10 | 2 | 4 | 15 | i
COc1cc([N+](=O)[O-])ccc1NC(=O)CCCOc1ccccc1 | 3 | -15 | -4 | / | -16 | /
CCCCCc1nnc(NC(=O)C2CCCO2)s1 (centres undefined) | 0 | 34* | -13 | 6 | 12 | i
O=C(N=Nc1c(O)n(Cc2ccccc2)c2ccccc12)c1ccc(O)cc1 | -1 | -8 | -3 | 8 | 49 | i
NC(=O)c1c(NC(=O)c2cc3nc(-c4ccco4)cc(C(F)(F)F)n3n2)sc2c1CCC2 | / | / | / | 4 | -16 | /
O=C(c1ccco1)N1C(=O)c2cccc3cccc1c23 | 4 | -21 | 150* | 18 | -10 | i
CCc1ccc2nc(N3C(=O)c4oc5ccccc5c(=O)c4C3c3ccc(OC)c(OC)c3)sc2c1 (centres undefined) | 1 | 11 | 38* | 7 | 12 | i
C=CCn1c(-c2ccc(OC)cc2)nc2ccccc21 | 2 | -9 | -13 | 9 | 8 | i
Cc1n[nH]c(C)c1Cc1c(F)cccc1Cl | 0 | -20 | 0 | -2 | 87* | i
CCOC(=O)c1c(-c2ccc(C)c(C)c2)csc1NC(=O)COC | / | / | / | 9 | 93* | /
COc1cccc(CNC(=O)c2cc(COc3c(F)cccc3F)on2)c1 | 9.8* | -16 | -17 | 4 | -9 | i
C[C@@H]1C[C@H](C)CN(S(=O)(=O)c2cc(Cl)c(Oc3ccc([N+](=O)[O-])cc3Cl)c(Cl)c2)C1 | / | / | / | 44* | 13 | /
CN1CCN(CCCNN)CC1 | / | / | / | 11 | 7 | /
COc1ccc(-c2nnn(CC(=O)NCc3ccc4c(c3)OCO4)n2)cc1OC | 5 | -20 | 34* | 3 | -27 | i
Cc1ccc(-c2cn3cccc(C)c3n2)cc1 | 9.8* | -26 | -4 | 6 | -21 | i
CNC(=O)COC(=O)c1ccc(-c2nc3ccccc3s2)s1 | 1 | -24 | -24 | 14 | -39 | i
C[C@@H]1CC[C@H]2[C@H](C)[C@@H]3[C@@H](C[C@H]4[C@H]5CC=C6C[C@@H](O)CC[C@]6(C)[C@@H]5C[C@@H](O)[C@]34C)N2C1 | / | / | / | 62* | -9 | /
O=C(c1ccc(C(F)(F)F)cc1)C1CCCN(C(=O)CN2C(=O)CSC2=O)C1 (centres undefined) | 9.8* | -26 | -3 | 6 | 26 | i
SMILES | Wee1 degr inh | Furin inh | p47phox inh | EP2 antag | EP2 mod | HSV augment
CC(C)(C)n1nnnc1C(c1cccnc1)N(CCc1ccccc1)Cc1cccs1 (centres undefined) | / | / | / | 8 | 63* | /
CCOc1ccc2nc(SC3CC(=O)N(c4cccc(OC)c4)C3=O)sc2c1 (centres undefined) | 9.1* | -10 | -30 | 5 | -17 | i
CCc1cccc(C)c1NC(=O)CSc1nnc(C2CC2)n1C | / | / | / | 13 | -5 | /
Cc1cc(Br)ccc1SCC(=O)OCC(=O)NC1CC1 | 10* | -20 | -5 | 4 | 4 | i
CCCc1nc2cc(NC(=O)c3cc4c([nH]c3=O)CCCCC4)ccc2n1C | / | / | / | 12 | -38 | /
O=C(OCc1ccccc1Cl)c1cccnc1Cl | -2 | -2 | 1 | 9 | -6 | i
CCOC(=O)c1c(NC(=O)CSc2nnc(C)o2)sc(C)c1C | 9.8* | -19 | 1 | 5 | 28 | i
O=C(NCCNCc1cccs1)c1ccc(F)cc1 | / | / | / | 15 | 3 | /
COc1ccc(Cn2nnnc2C(c2cc3c(C)cc(C)cc3[nH]c2=O)N2CCc3ccccc32)cc1 (centres undefined) | / | / | / | 14 | -16 | /
Cc1cc2ccccc2nc1SCC(=O)NC(C)(C)C | / | / | / | 7 | 87* | /
CCc1ccc2nc3c(c(C(=O)O)c2c1)CCC3 | 1 | -15 | -3 | 1 | 21 | i
COC(=O)CSc1nnc2n(C3CCCCC3)c(=O)c3c4c(sc3n12)CCCC4 | 0 | -6 | -1 | 15 | 31 | i
Cc1nn(-c2ccc(S(=O)(=O)O)cc2)c(O)c1N=Nc1ccc(-c2ccc(N=Nc3ccc4c(S(=O)(=O)O)cc(S(=O)(=O)O)c(N)c4c3O)c(O)c2)cc1O.[Cu].[Cu] | / | / | / | 54* | 21 | /
CN1CCN(c2ccc3nc(-c4ccc5nc(-c6ccc(O)cc6)[nH]c5c4)[nH]c3c2)CC1 | / | / | / | 49* | 28 | /
Cc1ccc(-c2nc(C(N)=O)c3[nH]c(=O)n(Cc4ccccc4)c3n2)o1 | / | / | / | 4 | -33 | /
COc1nccnc1NS(=O)(=O)c1ccc(NC(=S)NC(=O)/C=C/c2ccc(C)cc2)cc1 | / | / | / | 72* | -104 | /
CC(C(=O)NC1CCCC1)N(C(=O)Cn1nnc(-c2ccc(F)cc2)n1)c1ccc2c(c1)OCCO2 (centres undefined) | / | / | / | 9 | 35 | /
CS[C@@]12C(=O)C[C@@]3(C)[C@@H](CC[C@@]3(O)C(=O)CO)[C@H]1CCC1=CC(=O)CC[C@]12C | / | / | / | 51* | 7 | /
CC(=O)N1CCN(c2nc(CC(C)C)c3c(c2C#N)CCC3)CC1 | -3 | -34 | -1 | / | 24 | /
Cc1nc(COC(=O)c2cc(O)c3ccccc3c2O)cs1 | 0 | -23 | 49* | 18 | -68 | i
O=C(C1CCCCC1)N1CCC[C@H]1Cn1nc(-c2ccc3c(c2)OCO3)ccc1=O | / | / | / | / | 16 | /
CCOc1ccc(C2C(C(=O)c3ccco3)=C(O)C(=O)N2CCCn2ccnc2)cc1 (centres undefined) | -1 | -9 | 4 | 5 | 14 | i
CCOc1ccc(-c2c(C)n([O-])c3c([n+]2=O)CCCCC3)cc1 | 8.9* | -16 | -4 | 2 | 29 | i
CCOC(=O)c1c(NC(=O)CSc2nnc(C)s2)sc2c1CCCCC2 | -1 | -15 | -11 | 6 | 43 | i
CC(C)CC(C(=O)OCC(=O)Nc1ncc(Cl)cc1Cl)N1C(=O)c2ccccc2C1=O (centres undefined) | 11* | -13 | -17 | 2 | 37 | i
O=C(CCNc1ccc(F)cc1)c1cc2ccccc2o1 | 2 | -20 | 62* | 2 | -31 | i
